From PubChem
ELG1 repair inh – qHTS screen for small molecules that inhibit ELG1-dependent DNA repair in human embryonic kidney (HEK293T) cells expressing luciferase-tagged ELG1; Potency, µM (highest dose often 46.1 µM), inactives show at the highest dose activity change, negative = inhibition, most hits filed as inhibitors; 2.3% of 330,000 active; HEK293T ELG1-luciferase reporter, luminescence, 16 h; DNA damage induced by 5-fluorouridine; note: % is set by controls: 0 for no effect and ±100 for the full control effect; nearly all actives have a fitted effect of over 55% in size
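In this reporter screen, reduction of luminescence relative to DMSO vehicle indicated activity. Compounds and 5-fluorouridine were added together to 2,000 cells per well, incubated for 16 hr at 37 °C, then developed with ONE-Glo.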
VP16 counter – VP16 counterscreen qHTS for inhibitors of ROR gamma transcriptional activity; Potency, µM (titrated, usually from 53.6 µM), for the others: at the highest dose activity, negative = inhibition, usual class: inhibitors; 3.5% of 310,000 active; Drosophila S2 Gal4-VP16 UAS-luciferase, luminescence, 20 h;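 note: Gal4-VP16 expression switched on by copper sulfate through the metallothionein promoter; % is set by controls: 0 for no effect and ±100 for the full control effect; nearly all actives have a fitted effect of over 50% in size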
MCF10A rereplic – A quantitative high throughput screen for small molecules that induce DNA re-replication in MCF 10a normal breast cells; Potency, µM (top dose mostly 46.1 µM), without a hit: at the top dose activity, positive = re-replication, actives largely listed as activators; 2.9% of 350,000 active; AID 624296, 2012; MCF 10A DNA re-replication, Hoechst nuclear intensity, 48 h; note: % of control where 0% means no effect; nearly all actives have a fitted effect of over 50% in size
RORgamma inh – qHTS for inhibitors of ROR gamma transcriptional activity. 5.4% of 310,000 active. Potency, µM (top dose mostly 53.6 µM), inactives show at the top dose activity change, negative = inhibition, actives largely listed as inhibitors. AID 2551, 2010. Nuclear receptor ROR-gamma (Mus musculus), P51450. Drosophila S2 Gal4-RORgamma UAS-luciferase reporter, 20 h; note: % is set by controls: 0 for no effect and ±100 for the full control effect; nearly all actives have a fitted effect of over 60% in size
Target sequence (P51450 whole entry, looked up, the tested form may be a part): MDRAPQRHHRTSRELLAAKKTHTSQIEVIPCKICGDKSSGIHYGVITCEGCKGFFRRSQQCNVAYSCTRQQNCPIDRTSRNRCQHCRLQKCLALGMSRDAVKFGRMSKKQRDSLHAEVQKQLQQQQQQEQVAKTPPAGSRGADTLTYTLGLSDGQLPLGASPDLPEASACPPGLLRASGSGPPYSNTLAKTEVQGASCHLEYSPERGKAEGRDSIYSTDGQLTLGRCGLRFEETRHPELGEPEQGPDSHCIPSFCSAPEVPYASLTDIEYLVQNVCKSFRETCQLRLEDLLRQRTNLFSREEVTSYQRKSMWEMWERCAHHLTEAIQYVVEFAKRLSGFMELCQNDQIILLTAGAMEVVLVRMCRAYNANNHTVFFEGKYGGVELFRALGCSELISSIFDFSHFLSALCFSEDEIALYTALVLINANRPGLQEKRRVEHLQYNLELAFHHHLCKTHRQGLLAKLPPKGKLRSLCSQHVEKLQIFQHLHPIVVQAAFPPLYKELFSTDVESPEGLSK
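Using a luciferase readout, inhibitors were identified by reduced reporter activity in Drosophila cells coexpressing a copper-inducible Gal4–ROR gamma fusion and UAS-driven Photinus luciferase, incubated 20 hr after 700 uM copper sulfate.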
SW480 rerep – A quantitative high throughput screen for small molecules that induce DNA re-replication in SW480 colon adenocarcinoma cells; SW480 DNA re-replication, Hoechst DNA content imaging, 48 h; Potency, µM (top dose mostly 46.1 µM), for inactives: at the top dose re-replication activation, most hits filed as activators; AID 624297, 2012; 1.8% of 340,000 active; note: % of control where 0% means no effect; nearly all actives have a fitted effect of over 55% in size
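Cells (250 per well) received 23 nL compound or DMSO by pin tool and were kept 48 hr at 37 C, 5% CO2. Nuclei were then stained with Hoechst for 40 min and scanned for DNA content.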
* hit, by the source's call; [ ] = another dose, or the depositor's remark. An excerpt weighted towards active compounds, which were near 10% of everything screened. Calls come from the whole dose curve; as a rule, active = well fitted curve in the direction sought with a large enough effect; inconclusive = small, poorly fitted or top-dose-only effect, or another doubt; inactive = no such curve, though single readings can be large; an effect the other way counts as inactive or inconclusive. Potency is the fitted concentration of half-maximal effect.

Screening COc1cc2[nH]c(=S)n(C3CCCC3)c(=O)c2cc1OC returned ELG1 repair inh -0.2%, VP16 counter 2.82µM*, MCF10A rereplic inconclusive, RORgamma inh 4.47µM* and SW480 rerep -1.0%.
`CC(=O)Nc1cc(C(=O)CSc2nnc(C3CC3)n2C2CC2)ccc1O` gave ELG1 repair inh 2.8%, MCF10A rereplic -0.5% and SW480 rerep -5.6%.
For COc1cc(/C=N/NC(=O)C(=O)/C=C2\NC(C)(C)Cc3ccccc32)ccc1O the results were ELG1 repair inh inconclusive, VP16 counter 9.1%, MCF10A rereplic inconclusive, RORgamma inh 21.6% and SW480 rerep inconclusive.
O=C(Nc1cccc(Cl)c1N1CCCCC1)c1ccc2c(c1)OCCO2 was read as ELG1 repair inh 0.3%, VP16 counter 6.2%, MCF10A rereplic inconclusive, RORgamma inh -20.9% and SW480 rerep -0.2%.
FC(F)(F)COc1cc(-c2nnc(SCc3ccccc3)n2Cc2ccco2)cc(OCC(F)(F)F)n1 was read as ELG1 repair inh 18.3µM*, VP16 counter 9.9%, MCF10A rereplic 0.2%, RORgamma inh inconclusive and SW480 rerep -1.7%.
For CC(NC(=O)c1ccc(F)cc1Cl)C1CC2CCC1C2 (centres undefined) the results were ELG1 repair inh inconclusive, VP16 counter -5.0%, MCF10A rereplic 4.2%, RORgamma inh 0.1% and SW480 rerep -6.3%.
`Cc1ccc(NC(=O)c2sc(=S)n(-c3cc(C)ccc3F)c2N)cc1` gave ELG1 repair inh 9.5%, VP16 counter 3.9%, MCF10A rereplic -1.5%, RORgamma inh 4.0% and SW480 rerep -5.0%.
Screening CCCC(=O)N1CCN(c2ccc(NC(=O)c3ccc(OCC)c([N+](=O)[O-])c3)cc2)CC1 returned ELG1 repair inh -2.1%, VP16 counter 6.7%, MCF10A rereplic -6.2%, RORgamma inh 18.7% and SW480 rerep -68.7%.
Screening CN(C)CCNc1nc2sc3c(c2c(=O)n1Cc1ccccc1)CCCCC3 returned ELG1 repair inh 5.0%, VP16 counter -14.2%, MCF10A rereplic 18.4µM*, RORgamma inh -5.3% and SW480 rerep 16.4%.
For S=C(N/N=C/c1ccc(Cl)c(Cl)c1)Nc1ccccc1Cl the results were ELG1 repair inh inconclusive, VP16 counter 0.794µM*, MCF10A rereplic 12.2%, RORgamma inh 0.316µM* and SW480 rerep inconclusive.
For O=C1C(Cl)=C(NCCc2ccccc2)C(=O)N1CCc1ccccc1 the results were ELG1 repair inh inconclusive, VP16 counter -10.2%, MCF10A rereplic inconclusive, RORgamma inh 16.6% and SW480 rerep -4.0%[9.22 µM].
CNC(=O)c1c(NC(=O)CCS(=O)(=O)c2ccc(F)cc2)sc(C)c1C was read as ELG1 repair inh 7.5%, MCF10A rereplic -3.9% and SW480 rerep -7.4%.
O=C(Cc1ccc(-n2c(=O)c3ccccc3n(Cc3ccc(F)cc3)c2=O)cc1)NCC1CCCO1 (centres undefined) was read as ELG1 repair inh 10.3µM*, VP16 counter 2.3%, MCF10A rereplic 4.7%, RORgamma inh 6.1%[10 µM] and SW480 rerep 0.1%.
CCOC(=O)c1ccc(NC(=O)COC(=O)c2cccc(Oc3ccccc3)c2)cc1 was read as ELG1 repair inh 16.3%, VP16 counter -5.4%, MCF10A rereplic 1.3%, RORgamma inh 10.6% and SW480 rerep -7.4%.
COc1ccc(NC(=O)c2sccc2OS(=O)(=O)N(C)C)cc1 was read as ELG1 repair inh -10.7%, VP16 counter 7.4%, MCF10A rereplic 5.7%, RORgamma inh -1.0% and SW480 rerep inconclusive.
N#CC(C#N)=NNc1ccc(S(=O)(=O)N2CCCCC2)cc1 was read as ELG1 repair inh inconclusive, VP16 counter 22.4µM*, MCF10A rereplic 25.9µM*, RORgamma inh inconclusive and SW480 rerep -2.4%.
For Cc1cccc(N2CCN(C(=O)COc3cccc4c3OC(C)(C)C4)CC2)c1C the results were ELG1 repair inh 25.9µM*, VP16 counter 3.16µM*, MCF10A rereplic 8.0%, RORgamma inh inconclusive and SW480 rerep 1.9%.
Screening Cc1nc2cnc(Oc3cccc(Cl)c3)nc2n(Cc2ccc(F)cc2)c1=O returned VP16 counter -6.7% and RORgamma inh inconclusive.
COc1ccc(C)cc1NC(=O)CSc1nnc(COc2ccccc2)n1Cc1ccco1 was read as ELG1 repair inh 18.4µM*, VP16 counter inconclusive, MCF10A rereplic inconclusive, RORgamma inh -108.5% and SW480 rerep 7.5%.
For CCCCCCCCCCCCC(O)C(=O)O (centres undefined) the results were VP16 counter -7.8% and RORgamma inh 10.3%.
O=c1[nH]c2ccccc2nc1/C=C/c1ccc(Cl)cc1 was read as ELG1 repair inh inconclusive, VP16 counter -6.4%, MCF10A rereplic 18.4µM*, RORgamma inh 31.3% and SW480 rerep 20.6µM*.
Screening Cc1ccc(-n2c(C)cc(/C=N/NC(=O)c3ccncc3)c2C)cc1C returned ELG1 repair inh -9.1%, VP16 counter inconclusive, MCF10A rereplic 2.2%, RORgamma inh 3.98µM* and SW480 rerep 11.8%.
Screening Cc1cccc(C)c1-n1c(C)cc(/C=N/NC(=O)c2ccncc2)c1C returned ELG1 repair inh 15.4%, VP16 counter 2.24µM*, MCF10A rereplic 18.7%, RORgamma inh 1.26µM* and SW480 rerep 2.1%.
CC(C)Cc1nc(N2CCN(C(=O)C(C)C)CC2)c(C#N)c2c1CCC2 was read as ELG1 repair inh -9.5%, VP16 counter -4.8%, MCF10A rereplic inconclusive, RORgamma inh 1.41µM* and SW480 rerep 12.8%.
Screening Cc1ccc(S(=O)(=O)ON2C(=O)c3cccc4cccc(c34)C2=O)cc1 returned ELG1 repair inh 11.5%, VP16 counter 6.8%, MCF10A rereplic -1.5%, RORgamma inh inconclusive and SW480 rerep -16.8%.
For O=C(Nc1ccccc1Cl)Nc1ccccc1Cl the results were ELG1 repair inh inconclusive, VP16 counter -8.5%, MCF10A rereplic -3.3%, RORgamma inh -29.3% and SW480 rerep 15.3%.
Screening CCOc1nc2cccc(C(=O)O)c2n1Cc1ccc(-c2ccccc2-c2nn[nH]n2)cc1 returned VP16 counter 1.2%, MCF10A rereplic inconclusive, RORgamma inh 0.3% and SW480 rerep 1.8%.
Screening COc1ccc(N2CCN(Cc3nc4c(c(=O)[nH]c(=O)n4C)n3CCCc3ccccc3)CC2)cc1 returned ELG1 repair inh 8.91µM*, VP16 counter 0.0%, MCF10A rereplic -4.1%, RORgamma inh 2.6% and SW480 rerep inconclusive.
COc1ccc(-n2c(COc3ccccc3)n[nH]c2=S)cc1 was read as ELG1 repair inh -9.1%, VP16 counter -11.4%, MCF10A rereplic 5.6%, RORgamma inh 7.08µM* and SW480 rerep -2.1%.
